# The whole screen tested about 350,000 compounds, of which about 1,600 (0.46%) were called active. Only a selection was taken, and actives are over-represented in it overall. A number with no mark means an inactive call.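 The calls were made as follows: active = every replicate reaching a set inhibition limit, whatever the replicate mean (cut at about 25% in these data); inconclusive = mean inhibition reaches that limit but some replicates miss it; inactive = the rest.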
# Molecular target: Protein AF-9 (Homo sapiens) (UniProt P42568)
# Sequence (P42568 whole entry, looked up): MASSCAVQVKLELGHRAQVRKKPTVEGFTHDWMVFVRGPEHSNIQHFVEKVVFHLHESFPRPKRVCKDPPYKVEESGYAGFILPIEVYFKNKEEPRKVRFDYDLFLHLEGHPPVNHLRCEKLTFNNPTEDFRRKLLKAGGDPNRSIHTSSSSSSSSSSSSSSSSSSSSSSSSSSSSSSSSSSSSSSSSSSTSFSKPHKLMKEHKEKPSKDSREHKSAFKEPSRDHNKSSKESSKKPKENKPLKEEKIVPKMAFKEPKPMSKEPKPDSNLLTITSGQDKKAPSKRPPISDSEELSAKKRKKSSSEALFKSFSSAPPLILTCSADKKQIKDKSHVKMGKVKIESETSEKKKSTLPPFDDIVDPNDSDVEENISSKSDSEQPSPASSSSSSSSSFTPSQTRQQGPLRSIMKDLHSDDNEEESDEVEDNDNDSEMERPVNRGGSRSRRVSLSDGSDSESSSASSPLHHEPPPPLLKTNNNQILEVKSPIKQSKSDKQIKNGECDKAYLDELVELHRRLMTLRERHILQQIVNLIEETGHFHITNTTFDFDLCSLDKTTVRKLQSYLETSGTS
# Test: MLL-AF4/AF9 protein interaction blockers – biochemical, AlphaScreen, biotin-AF4 peptide, FLAG-AF9, single point, primary screen (AID 651704);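 also: 0% = plate neutral control median and 100% = total signal loss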
# Details: biotin-AF4 peptide binding to FLAG-AF9, at 10 µM, hits give high values
row,Compound,inhibition
1,COC(=O)C1=C(c2ccc(OCc3ccccc3)cc2)C[C@@H]2CC[C@H]1N2C(=O)NCc1ccc(Cl)cc1,-0.419%
2,CCOC(=O)[C@]12Cc3cc(OC)ccc3[C@H]1N(C(C)C)C(=O)c1ccccc12,-1.49%
3,O=C1NC(=O)N(CCc2ccc(F)cc2)C(=O)/C1=C/C=C/c1ccccc1,7.75%
4,CCn1cc(CN2CCCC(C(=O)c3cccc(C(F)(F)F)c3)C2)cn1 (stereo not given),0.062%
5,O=c1[nH]c2ccccc2n1C1CCN(C(c2ccnc3ccccc23)c2nnnn2Cc2ccccc2)CC1 (stereo not given),-0.349%
6,Cc1cc2ccccn2c1C(C[N+](=O)[O-])c1c(F)cccc1Cl (stereo not given),25.5% (active)
7,O=C1NCN(c2ccccc2)C12CCN(C(c1cccs1)c1nnnn1C1CCCCC1)CC2 (stereo not given),8.26%
8,O=C(O)COc1ccccc1/C=C1\C(=O)NC(=O)N(CCC2=CCCCC2)C1=O,51.4% (active)
9,O=C(NC[C@@H]1CC[C@H]2NC[C@H]2O1)C1CCCC1,-2.73%
10,CCC1(C)CC(CCNCc2ccc(N(C)C)cc2)(c2ccc(F)cc2)CCO1 (stereo not given),28.4% (active)
11,CC(C)CN1Cc2cc(N3CCCCC3)ccc2-n2nncc2C1,6.47%
12,O=C1NC(=O)N(Cc2ccco2)C(=O)/C1=C\c1cccn1CCOc1ccccc1,-1.69%
13,COC(=O)[C@H]1[C@H](CO)[C@H]2Cn3c(ccc(-c4ccccc4F)c3=O)[C@@H]1N2C(=O)C1CCC1,1.06%
14,C[C@@H]1CN([C@H](C)CO)C(=O)CCCn2cc(nn2)CO[C@@H]1CN(C)C(=O)Oc1cccc2ccccc12,-0.246%
15,O=C(O)[C@@H]1[C@@H](CO)[C@@H]2Cn3c(ccc(-c4ccccc4F)c3=O)[C@H]1N2C(=O)c1cccnc1,1.92%
16,Cc1ncoc1C(=O)NCC1=C(c2cccc3ccccc23)C[C@@H]2CC[C@H]1N2Cc1ccco1,3.14%
17,COc1ccc2c(c1)NP(=S)(c1ccccc1)N2 (stereo not given),-0.621%
18,CCOc1cccc(=NC2CCCCC2)c2c(C)[nH]c(C)c12,31.5% (active)
19,CSCCC(c1nnnn1C(C)(C)C)N1CCC(n2c(=O)[nH]c3ccccc32)CC1 (stereo not given),14%
20,O=c1[nH]c2ccccc2n1C1CCN(C(c2ccccc2)c2nnnn2Cc2ccccc2)CC1 (stereo not given),2.84%

# From PubChem BioAssay AID651704 (Broad Institute, 2012)
